Screening results: PubChem BioAssay, National Center for Advancing Translational Sciences (NCATS)
Most compounds without a hit are left out; they make up all but 7.5% or so of the library.
ELG1 repair inh – inhibitors of ELG1-dependent DNA repair in HEK293T cells; AID 504467; HEK293T ELG1-luciferase reporter, luminescence, 16 h; DNA damage induced by 5-fluorouridine; Potency, µM (top dose mostly 46.1 µM), actives largely listed as inhibitors; 330,000 compounds, 2.3% hits; further: nearly all actives have a fitted effect of over 55% in size
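Luminescence from the luciferase reporter, measured 30 min after ONE-Glo reagent at room temperature, was the read-out. Beforehand, 2,000 cells per well were exposed for 16 hr at 37 °C to 5-fluorouridine together with compound or vehicle.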
B2AR arrestin – agonists driving beta-arrestin recruitment to human beta2-adrenergic receptor; Potency, µM (titrated, usually from 46.1 µM), usual class: activators; 330,000 compounds, 0.02% hits; AID 492947; beta-arrestin recruitment to beta2AR, cell-based reporter; P07550; further: nearly all actives have a fitted effect of over 65% in size
VP16 counter – Gal4-VP16 reporter inhibition counter-screen; 310,000 compounds, 3.5% hits; Potency, µM (top dose mostly 53.6 µM), most hits filed as inhibitors; Drosophila S2 Gal4-VP16 UAS-luciferase, luminescence, 20 h;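 further: Gal4-VP16 expression switched on by copper sulfate through the metallothionein promoter; nearly all actives have a fitted effect of over 50% in size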
RORgamma inh – blocks mouse ROR gamma transcriptional activity. P51450. Drosophila S2 Gal4-RORgamma UAS-luciferase reporter, 20 h. Potency, µM (doses to about 53.6 µM), actives largely listed as inhibitors. 310,000 compounds, 5.4% hits. AID 2551; further: nearly all actives have a fitted effect of over 60% in size
Target sequence (P51450 whole entry, looked up, the tested form may be a part): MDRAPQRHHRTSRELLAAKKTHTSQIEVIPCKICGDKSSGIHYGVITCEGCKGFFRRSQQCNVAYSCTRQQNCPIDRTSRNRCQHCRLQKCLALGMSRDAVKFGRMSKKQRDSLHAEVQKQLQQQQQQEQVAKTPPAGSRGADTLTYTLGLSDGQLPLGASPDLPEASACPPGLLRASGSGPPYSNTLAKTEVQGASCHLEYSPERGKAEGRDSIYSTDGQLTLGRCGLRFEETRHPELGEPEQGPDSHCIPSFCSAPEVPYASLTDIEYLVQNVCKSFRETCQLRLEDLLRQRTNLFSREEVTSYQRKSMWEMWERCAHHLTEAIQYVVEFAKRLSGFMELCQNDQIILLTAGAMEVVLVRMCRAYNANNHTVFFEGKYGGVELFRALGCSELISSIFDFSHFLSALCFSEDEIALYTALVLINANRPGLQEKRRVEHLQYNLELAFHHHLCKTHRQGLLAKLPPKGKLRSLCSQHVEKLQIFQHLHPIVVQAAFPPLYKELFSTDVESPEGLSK
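Drosophila S2 cells stably expressing Gal4-DBD/mouse RORγ fusion under metallothionein promoter plus UAS-luciferase; compound 1 h, then 700 uM CuSO4 induction for 20 h at ambient temperature; inhibition read as reduced luminescence.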
TSHR antagonist – antagonists of human thyroid stimulating hormone receptor; P16473; TSHR-expressing cells, TSH-stimulated cAMP HTRF, 2 h; hits give low values; activity change, negative = inhibition, % at 11.5 µM; 330,000 compounds, 0.2% hits; AID 504810;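 active means activity change below a set negative limit, meaning inhibition stronger than a set level, cut at about -70% in these data; inconclusive means activity change between two set negative limits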
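Freshly harvested TSHR cells receive pin-tooled compound, then EC80 TSH at 4nM final. After 2 hours at 37 deg C, antibody in lysis buffer and cAMP-d2 are added; 30 minutes at ambient temperature precede the HTRF read.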
ELG1 FLuc counter – luciferase inhibition in cell-free luciferin readout for ELG1 hits; 350 compounds, 3% hits; cell-free firefly luciferase luminescence counter-screen, ViewLux; shares compounds with ELG1 repair inh; Potency, µM (titrated, usually from 46.1 µM), hits mostly inhibitors
ELG1-Luc inh – confirmation of human ELG1-dependent DNA repair inhibitors. shares compounds with ELG1 repair inh. Potency, µM (titrated, usually from 46.1 µM), most hits filed as inhibitors. 670 compounds, 68% hits. HEK293T ELG1-luciferase levels, luminescence; cells co-treated with 5-fluorouridine; further: nearly all actives have a fitted effect of over 55% in size
ELG1-Luc MMS – inhibits ELG1-dependent repair under MMS stimulation in HEK293T cells. shares compounds with ELG1 repair inh. 670 compounds, 53% hits. AID 624249. Potency, µM (series often up to 46.1 µM), most hits filed as inhibitors. HEK293T luciferase-tagged ELG1 level, MMS stimulated; further: nearly all actives have a fitted effect of over 60% in size
ELG1 5FU viab – confirmation of ELG1 repair inhibitors: viability with 5FU; AID 624250; shares compounds with ELG1 repair inh; Potency, µM (top dose mostly 46.1 µM), most hits filed as cytotoxic; cell viability with 5-FU, ELG1-dependent repair; 670 tested, under 10 active;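 further: ELG1-luc HEK293T cells cotreated with 5-fluorouridine at 10 µM final; viability measured 16 h after compound addition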
ELG1 MMS viab – confirmation of ELG1 repair inhibitors: viability with MMS | shares compounds with ELG1 repair inh | Cell viability with MMS, ELG1-dependent DNA repair | 670 compounds, 33% hits | Potency, µM (titrated, usually from 46.1 µM), hits mostly cytotoxic;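 further: ELG1-luc HEK293T cells co-treated with 10 µM MMS; viability read 16 h after compound addition; nearly all actives have a fitted effect of over 60% in size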
Cell viab unstim – affects unstimulated cell viability, ELG1 hit counter-screen. shares compounds with ELG1 repair inh. cell viability counter-screen, unstimulated, luminescence. Potency, µM (top dose mostly 45.9 µM), usual class: cytotoxic. 900 compounds, 8% hits;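 further: compound exposure lasted 16 hours before reading; nearly all actives have a fitted effect of over 55% in size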
FLuc enzyme – firefly luciferase inhibition counter-screen | shares compounds with ELG1 repair inh | 350 compounds, 10% hits | Potency, µM (highest dose often 57.5 µM), actives largely listed as inhibitors | purified firefly luciferase, luminescence counter-screen
Hits are given with their value; - = inactive; ? = inconclusive; . = no result given; [ ] = dose if it differs, or a comment. Unless noted, the call rests on the fitted dose curve; in most records, active means well fitted curve in the direction sought with a large enough effect; inconclusive means small, poorly fitted or top-dose-only effect, or another doubt; inactive means no such curve, though single readings can be large; an effect the other way counts as inactive or inconclusive.

SMILES	ELG1 repair inh	B2AR arrestin	VP16 counter	RORgamma inh	TSHR antagonist	ELG1-Luc inh	ELG1-Luc MMS	ELG1 5FU viab	ELG1 MMS viab	Cell viab unstim	others
COc1ccc(-c2nc3cnc(N4CCOCC4)nc3n(C3CC3)c2=O)cc1	.	.	-	-	.	.	.	.	.	.
COc1cccc(-c2csc(N3CCN(CC(=O)Nc4ccc5c(c4)OCO5)CC3)n2)c1	?	-	-	-	-	.	.	.	.	.
CC(=O)N1c2ccc(S(=O)(=O)N3CCC(C(=O)N4CCN(c5cc(Cl)ccc5C)CC4)CC3)cc2CC1C (stereo not given)	?	-	-	-	-	14.1µM	?	-	-	?	ELG1 FLuc counter=-;FLuc enzyme=-
O=C1COc2ccc(C(=O)COC(=O)/C=C/c3cccc(F)c3)cc2N1	1.8µM	-	-	-	-	5µM	-	-	-	-
COc1ccc(NC(=O)/C(C#N)=C/c2cc(C)n(-c3ccc(N4CCOCC4)c([N+](=O)[O-])c3)c2C)cc1	2.9µM	-	-	-	-	4.4µM	4µM	-	?	?
Cc1ccc(OCCn2cc(/C(N)=N/O)c3ccccc32)cc1C	-	-	-	-	-	.	.	.	.	.
O=C(NCCc1ccccc1)/C(=C\c1cccc([N+](=O)[O-])c1)NC(=O)c1ccco1	-	-	-	?	-	.	.	.	.	.
COc1cnc(-c2ccccn2)nc1Sc1ccc(Cl)cc1	0.37µM	-	5.6µM	5.6µM	-	28µM	?	-	-	-	ELG1 FLuc counter=-;FLuc enzyme=-
COC(=O)CSc1nc(C)cc(Oc2ccccc2)n1	-	-	-	-	-	.	.	.	.	.
CCc1ccc(C2c3[nH]c4ccccc4c3CCN2C(=O)c2cc(C)nn2C)cc1 (stereo not given)	?	-	-	-	-	11µM	20µM	?	?	?
CCSc1nnc(NC(=O)c2csc(C)c2)s1	?	-	-	-	-	.	.	.	.	-	ELG1 FLuc counter=-;FLuc enzyme=?
COc1ccc(OC)c(C2=Nn3c(nnc3-c3ccc(OC)c(OC)c3)SC2)c1	.	.	-	-	.	.	.	.	.	.
Cc1ccccc1C(=O)N1CCN(c2ccc(NC(=O)c3cccnc3)cc2)CC1	?	-	-[10 µM]	-	-	.	.	.	.	.
CCCn1c(-c2ccc(F)cc2)nc2c(NCCN3CCCC3)nc(C)nc21	.	.	-	-	.	.	.	.	.	.
COc1cccc(/C=C/C(=O)OCC(=O)c2ccccc2)c1OC	?	-	.	.	-	.	.	.	.	-
O=C(O)c1ccccc1/C=N/n1c(C2CCCCC2)n[nH]c1=S	-	-	-	-	-	.	.	.	.	.
CCCCn1c(SCC(=O)Nc2nnc(CC)s2)nc2c1c(=O)n(C)c(=O)n2C	2.51µM	-	-	-	-	?	-	-	?	?
CC(C)(C)OC(=O)NCc1ccc(NC(=O)c2nc[nH]c2C(=O)NCCNC(=O)c2[nH]cnc2C(=O)Nc2ccc(CNC(=O)OC(C)(C)C)cc2)cc1	1.3µM	-	.	.	-	1.12µM	3.53µM	-	?	?
